Source: PubChem (National Center for Advancing Translational Sciences (NCATS))
SARS PLpro yeast: inhibitors of SARS-CoV papain-like protease in yeast; Potency, µM (series often up to 32.9 µM), usual class: activators; actives 0.19% (n = 330,000); AID 485353; S. cerevisiae expressing SARS-CoV PLpro, growth rescue; also: nearly all actives have a fitted effect of over 55% in size
NS1 function inh: influenza NS1 inhibition; Potency, µM (top dose mostly 46.1 µM); actives 0.4% (n = 270,000); AID 2326; also: actives are rising curves; nearly all actives have a fitted effect of over 50% in size
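OD600 was taken as the measure of yeast growth restored by compound in an NS1-expressing S. cerevisiae strain. Cells had been washed out of glucose medium and diluted 1:100 into galactose -URA medium, pH 6.0.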
Shiga toxin inh: blocks Shiga toxin action in Vero cells; Vero cells, Shiga toxin protein synthesis inhibition reporter; inhibition, % at 38.7 µM; actives 9.2% (n = 290,000); AID 2315; in the data active = inhibition mostly above about 28%, no sharp cut-off; inactive = mostly below about 43%
Cycloheximide cs: counter-screen for Shiga toxin inhibitors: cycloheximide protein synthesis inhibition. cell reporter, cycloheximide protein synthesis inhibition counterscreen. max response, %. actives 12% (n = 300,000). AID 2314; in the data active = max response mostly above about 13%, no sharp cut-off; inactive = mostly below about 14%; also: read at 38.3 µM for the half of the compounds with a filed dose
A number is an active result; n = inactive; u = inconclusive; x = not tested or not shown; + = active, no number. Shown are actives, neighbours in structure and some others; about 12% of the full set was active somewhere. Unless noted, calls follow the shape of the full dose curve.

SMILES | SARS PLpro yeast | NS1 function inh | Shiga toxin inh | Cycloheximide cs
Cc1nonc1OCCN1CCN(c2ccc([N+](=O)[O-])cc2)CC1 | n | n | n | 20
Cc1cs/c(=N\N=C\c2cccc([N+](=O)[O-])c2)n1Cc1ccco1 | n | n | n | n
CCN(CC)S(=O)(=O)c1cccc(C(=O)N/N=C/c2ccccn2)c1 | n | x | n | 33
O=C(O)c1cc(-c2ccc(/C=C3/SC(=S)N(Cc4ccccc4)C3=O)o2)ccc1Cl | n | x | 63 | 29
O=C(CNCCC1=CCCCC1)Nc1ccc(N2CCCCCC2)cc1 | n | n | n | 16
Cc1ccc(C(=O)/C=C/c2ccc3c(c2)OCO3)o1 | n | n | 52.4 | 48.7
O=C(O)C(=O)/C(=C\c1cccc2ccccc12)c1ccc2ccccc2n1 | n | n | n | n
CCCCCCNC(=O)Nc1ccccc1 | n | n | 61.3 | 44.5
Cc1cc(Br)c(NC(=O)CCNC(=O)OCc2ccccc2)cc1C | n | n | n | n
CCN(CC)S(=O)(=O)c1cccc(C(=O)N/N=C/c2cccc(O)c2O)c1 | u | n | 77 | 53
O=C(CN1CCN(c2ncc(C(F)(F)F)cc2Cl)CC1)N1CCN(c2ncc(C(F)(F)F)cc2Cl)CC1 | n | n | n | n
Cc1cc(C(=O)OCC(=O)c2ccc3c(c2)OCCO3)c(C)o1 | n | n | 114 | 37
O=C(CSC1=NNC(c2ccccn2)S1)Nc1cccc(Cl)c1 (stereo unspecified) | u | n | 61.8 | 40.2
COc1ccc(/C=C/C(=O)c2sc(-c3ccccc3)nc2C)cc1 | n | n | n | n
COc1ccc2nc(SCc3cccc(C)c3)nc(C)c2c1 | u | n | 61.7 | 27.2
O=C(Nc1ccc(OC(F)(F)F)cc1)Nc1cccnc1 | n | n | 69.5 | 31.5
CN(CC(=O)Nc1ccccc1Cl)CC(=O)c1c(N)n(Cc2ccccc2)c(=O)n(C)c1=O | n | x | x | x
Cc1cnc(NC(=O)c2sc3ccccc3c2Cl)s1 | n | n | 63.5 | 57.2
O=C(NCc1ccco1)c1ccc2c(c1)C(=O)c1ccccc1-2 | n | n | 66.9 | 19.3
COc1ccc2nc(SCC(=O)O)nc(C)c2c1 | n | n | n | n
Cc1ccc(-c2nc(CS(=O)(=O)CC(=O)NC3CCCCCC3)c(C)o2)cc1 | n | n | n | n
Cc1nc(/N=C(\N)NC(=O)c2ccccc2)nc2ccccc12 | n | n | 52.0 | 49.8
Cc1cccc2sc(NNC(=O)C3COc4ccccc4O3)nc12 (stereo unspecified) | n | n | n | n
O=C(N/N=C/c1ccc(N2CCOCC2)s1)c1ccccc1Cl | n | x | 108.7 | 34.1
CCC(=O)c1ccc(OCc2ccccc2)c(OC)c1 | n | n | 88 | 43
SMILES | SARS PLpro yeast | NS1 function inh | Shiga toxin inh | Cycloheximide cs
Cn1sc(NC(=O)c2ccc(Cl)cc2)nc1=O | n | n | n | 13.6
CC(=O)Nc1cccc(-c2nc3ccccc3s2)c1 | n | n | 97.9 | 35.6
COc1ccccc1-n1c(-c2cccs2)nc2ccccc2c1=O | n | x | n | n
COc1ccc(N2CCN(CC(=O)Nc3nc4c(s3)CC(C)CC4)CC2)cc1 (stereo unspecified) | n | n | n | n
Cc1ccc(C)c(NC(=S)N2CCN(Cc3ccccc3)CC2)c1 | n | n | n | n
O=C(COC(=O)c1ccc2c(c1)OCCO2)NC1CCCCC1 | n | x | x | x
S=C(NCc1cccs1)Nc1cccc(Cl)c1Cl | u | n | 45.4 | 29.5
O=C(/C=C/c1ccco1)Nc1cccc(S(=O)(=O)N2CCOCC2)c1 | n | n | n | n
COc1ccc(OC)c(CNS(=O)(=O)c2cc(CN3C(=O)c4cccnc4C3=O)ccc2OC)c1 | n | n | n | n
O=C(Nc1ccc(-c2ccc([N+](=O)[O-])cc2)cc1)c1ccccc1F | n | x | n | n
COc1ccc(Br)cc1CN1CCC(N2CCCC2)CC1 | n | n | n | n
Cc1nn(-c2ccccc2)c2sc(C(=O)N3CCc4ccccc4C3)cc12 | n | n | n | n
CC(C)COc1ccc(C(=O)NCc2ccco2)cc1 | n | n | 35.8 | 14.1
Cc1ccc(C(=O)N/N=C\c2cccn2C)cn1 | n | n | n | n
COc1ccc(-c2ccc(SCC(=O)c3cccs3)nn2)cc1OC | n | n | 56 | n
COc1cc(/C=N/Nc2cc(C)nc(N)n2)ccc1O | n | n | 36 | n
CCC(=O)Nc1cccc(-c2ccc(N3CCCCC3)nn2)c1 | n | n | n | n
CCCCN(C(=O)CSc1c(C)c(C)cc(C)c1C)c1c(N)n(CCC)c(=O)[nH]c1=O | n | x | x | x
Cn1nc(C(=O)Nc2ccccc2N2CCCC2)c2ccccc2c1=O | n | n | n | n
O=C(Nc1ccc(-c2cn3ccccc3n2)cc1)c1cc(Br)ccc1O | x | n | x | x
